# Shown are actives, neighbours in structure and some others; about 0.41% of the full set was active somewhere.
# GLA spleen mod = qHTS Assay for Inhibitors and Activators of Human alpha-Galactosidase From Spleen Homogenate; human spleen homogenate, 4MU-alpha-Gal fluorescence, 40 min; Potency, µM (doses to about 80 µM), without a hit: top-dose activity change, negative = inhibition, hits mostly inhibitors; hit rate 0.008% among 240,000;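 further: potency means the concentration at half of the fitted maximal effect; 0% = enzyme with vehicle and -100% = no enzyme basal signal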
# Target sequence (P06280 32-429 limits assumed): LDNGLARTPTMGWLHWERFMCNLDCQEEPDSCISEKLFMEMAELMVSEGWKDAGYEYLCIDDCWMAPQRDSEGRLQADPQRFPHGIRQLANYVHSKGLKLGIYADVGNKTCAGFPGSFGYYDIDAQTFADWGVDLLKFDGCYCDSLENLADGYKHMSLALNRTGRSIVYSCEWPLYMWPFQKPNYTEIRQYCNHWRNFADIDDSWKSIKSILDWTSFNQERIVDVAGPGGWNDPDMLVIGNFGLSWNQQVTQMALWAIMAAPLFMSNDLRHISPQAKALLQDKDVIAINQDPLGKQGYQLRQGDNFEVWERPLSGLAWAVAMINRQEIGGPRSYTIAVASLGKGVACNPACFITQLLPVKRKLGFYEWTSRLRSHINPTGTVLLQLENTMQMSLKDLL
#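 Human spleen homogenate (1 ug) was the enzyme source, with 4-methylumbelliferyl-alpha-D-galactopyranoside (1 mM final) in pH 5.0 citrate buffer with 0.01% Tween-20. Compounds were titrated; after 40 min at 37C, NaOH/glycine stop, 4-MU fluorescence read; AC50 from Hill fits.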
# GAA glycogen = qHTS Assay for Inhibitors and Activators of Human alpha-Glucosidase Cleavage of Glycogen. hit rate 0.38% among 300,000. Potency, µM (highest dose often 76.4 µM), for the others: top-dose activity change, negative = inhibition, hits mostly inhibitors. recombinant GAA, glycogen substrate, Amplex Red glucose oxidase fluorescence. AID 2100, 2009;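 further: potency means the concentration at half of the fitted maximal effect; 0% = full enzyme reaction and -100% = no-enzyme basal signal; the screen sought inhibitors and activators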
#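 Recombinant human enzyme (4 nM); glycogen substrate; 37 C, 40 min, pH 5.0. Readout: coupled glucose oxidase/Amplex Red fluorescence.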
# N370S GC = qHTS Assay for Inhibitors and Activators of N370S glucocerebrosidase as a Potential Chaperone Treatment of Gaucher Disease | Lysosomal acid glucosylceramidase (Homo sapiens), P04062 | N370S GC spleen homogenate, 4MU-glucoside fluorescence | Potency, µM (series often up to 59.4 µM), for inactives: at the top dose activity change, negative = inhibition, actives largely listed as inhibitors | hit rate 0.092% among 330,000 | AID 2101, 2009;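 further: potency means the concentration at half of the fitted maximal effect; 0% = full enzyme activity and -100% = no enzyme basal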
# GAA inh = qHTS Assay for Inhibitors of Human alpha-Glucosidase as a Potential Chaperone Treatment of Pompe Disease. Lysosomal alpha-glucosidase (Homo sapiens), P10253. purified human GAA, 4-MU-alpha-glucoside fluorescence. Potency, µM (top dose mostly 76.9 µM), for inactives: at the top dose activity change, negative = inhibition, hits mostly inhibitors. hit rate 0.005% among 200,000. AID 1466, 2008;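 further: potency means the concentration at half of the fitted maximal effect; plate controls were uninhibited enzyme wells for no effect and no-enzyme background for full effect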
#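 Fluorescence at Ex 365/Em 440 nm from 4-methylumbelliferone reported enzyme activity after 20 min at room temperature. Reactions used 4 nM enzyme and 400 uM substrate at pH 5.0; curves fitted with the Hill equation.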
# aGlu spleen mod = qHTS Assay for Inhibitors and Activators of Human alpha-Glucosidase From Spleen Homogenate | AID 2112, 2009 | hit rate 0.006% among 240,000 | Potency, µM (top dose mostly 79.9 µM), for inactives: at the highest dose activity change, negative = inhibition, usual class: inhibitors | human spleen homogenate, 4-MU-alpha-glucoside fluorescence | Lysosomal alpha-glucosidase (Homo sapiens), P10253;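 further: potency means the concentration at half of the fitted maximal effect; 0% = enzyme with vehicle and -100% = no enzyme basal signal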
#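 Enzyme source: human spleen homogenate, 1 ug/well. Buffer 50 mM citric acid/K phosphate pH 5.0, 0.01% Tween-20. 4-MU-alpha-glucoside 1 mM; 37 C x 40 min; NaOH/glycine stop; fluorescence.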
# GLA inh pH 4.5 = qHTS Assay for Inhibitors of Human alpha-Galactosidase at pH 4.5; purified enzyme, 4-MU-alpha-Gal fluorescence, pH 4.5; 230,000 tested, under 10 active; activity change, negative = inhibition, % at 105 µM; Alpha-galactosidase A (Homo sapiens), P06280;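 further: 0% = full activity with enzyme and -100% = basal without enzyme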
# Numbers without * were called inactive; u = inconclusive; x = not tested or not shown; [ ] = dose if it differs, or a comment. The call rests on the fitted dose curve; in most records, active means well fitted curve in the direction sought with a large enough effect; inconclusive means small, poorly fitted or top-dose-only effect, or another doubt; inactive means no such curve, though single readings can be large; an effect the other way counts as inactive or inconclusive.
SMILES,GLA spleen mod,GAA glycogen,N370S GC,GAA inh,aGlu spleen mod,GLA inh pH 4.5
CCN1c2ccccc2NC2C1C(C(C)=O)C(=O)N2c1ccc(Cl)cc1 (configuration not stated),-0.3%,24.9µM*,-7.4%,-3.6%,-20.6%,-6.9
COC(=O)c1cc(Oc2ccc(C(=O)OC)cc2N)cc(C(=O)OC)c1,-2.1%,-8.0%,2.8%,3.8%,-2.6%,0.3
C=CCOc1cccc(CNc2ccc3[nH]c(=O)[nH]c3c2)c1,-7.6%,28.2µM*,-12.6%,-2.4%,-1.1%,-3.5
c1ccc(Nc2nc(-c3ccoc3)nc3ccccc23)cc1,12.6%,x,12.6µM*,x,5.4%,x
CCN(CCCNC(=O)c1cc(Nc2ccc(OC)cc2OC)nc2ccccc12)c1cccc(C)c1,x,-21.9%[76.3 µM],x,x,x,x
CN(C)c1nc(-c2cccnc2)nc2ccccc12,28.2µM*,x,7.8%,x,-6.4%,x
CCN(/C(N)=N/c1nc(C)cc(C)n1)c1ccccc1,x,-9.3%[76.3 µM],-23.5%,x,x,x
C[C@H]1Cc2c(COc3ccccc3)nc3c(c2CO1)CN(C(=O)c1ccco1)CC3,2.7%[17.5 µM],x,3.3%[12.8 µM],x,5.6%[17.4 µM],4.4
C/C=C/c1cc(CN2CCN(c3ccc(OC)cc3)CC2)c(O)c(OC)c1,-1.9%,14.1µM*,15.3%,-2.8%,-1.9%,-5.4
CCOC(=O)C1=C(c2ccccc2)NC(N)=NC1c1ccc(OCc2ccc(Cl)cc2)c(OC)c1 (configuration not stated),-17.4%,-5.0%,22.4µM*,x,1.9%,-14.1
O=C(/C=C/c1ccc(O)c(O)c1)OC1C[C@](O)(C(=O)O)C[C@@H](O)[C@H]1O (some centres not stated),-15.4%,x,5.0%,x,-8.8%,x
Cc1cc(=O)[nH]c2ccc(S(=O)(=O)Nc3ccccc3)cc12,x,-0.1%[76.3 µM],0.2%,x,x,x
O=C(CN1CCOc2ccccc21)NCc1ccco1,12.5%,1.0%,8.7%,7.3%[15.4 µM],4.6%,2.0
CCOC(=O)C1=C(c2ccccc2)Nc2c(c(=O)n(C)c(=O)n2C)C1c1ccc(O)c(OC)c1 (configuration not stated),5.8%,31.6µM*,-9.9%,-0.6%,1.0%,-16.2
Cc1ccc(C2CC(=O)Oc3ccc(O)cc32)cc1 (configuration not stated),u,x,6.3%[89.1 µM],x,2.1%[119 µM],-5.6
Cc1ccc(-c2[nH]c(=O)n3ccncc23)s1,8.6%,39.8µM*,0.0%[2.35 µM],-7.1%,0.9%,-7.6
Cc1ccccc1-c1nccc(Nc2ccc(F)cc2)n1,-7.7%,x,20µM*,x,-4.8%,x
Cc1cc(C)c(S(=O)(=O)Nc2ccc(O)cc2)cc1C,1.8%,14.1µM*,6.3%,-1.1%,-0.2%,-3.7
COc1ccc2c(/C=N/NS(=O)(=O)c3ccc(C)cc3)c[nH]c2c1,11.2%,8.91µM*,15.0%,x,2.9%,-0.8
Nc1n[nH]c(-c2ccc(Br)cc2)c1Cl,0.3%,12.6µM*,-20.1%,u,u,0.0
N#C/C(=C/c1ccc(F)cc1)S(=O)(=O)c1ccccc1,15.9%,-4.5%,-16.7%,x,6.2%,-4.4
FC(F)(F)C(F)(F)C(F)(F)c1nnc2ccc(N3CCOCC3)nn12,3.0%,2.5%,19.8%,-0.8%,-11.7%,-12.6
CCCc1cc(=O)[nH]c(Nc2ccc(O)cc2)n1,4.6%,28µM*,-12.4%,-24.3%,-2.0%,0.3
CCOC(=O)/C(=N/Nc1ccccc1)c1csc(Nc2ccccc2)n1,0.7%,u,11.4%,-9.1%,-7.7%,-14.9
Cc1c(Nc2c3c(c(C#N)c4nc5ccccc5n24)CCC3)c(=O)n(-c2ccccc2)n1C,20.8%,7.03µM*,-8.4%,6.3%,2.9%,-4.0
SMILES,GLA spleen mod,GAA glycogen,N370S GC,GAA inh,aGlu spleen mod,GLA inh pH 4.5
Nc1ccccc1Nc1cccc(C(F)(F)F)c1,-2.2%,11.2µM*,-1.3%,-5.2%,x,0.6
O=C(N/N=C/c1ccc(-c2ccccc2Cl)o1)c1ccccc1,8.1%,5.4%,-10.6%,-4.8%,2.9%,0.8
CC(C)Cn1c(=O)c2sccc2n2c(CCCC(=O)NC3CCCCC3)nnc12,x,0.1%[76.3 µM],x,x,x,x
Fc1ccccc1-c1nc(NCc2ccccc2)c2ccccc2n1,4.8%,-12.2%,12.6µM*,x,-16.6%,-18.3
CC(C)C(c1nnnn1Cc1ccc(F)cc1)N1CCN(c2ccc(O)cc2)CC1 (configuration not stated),-11.2%,7.03µM*,u,14.1%,7.2%,-5.1
CO[C@@H]1COC(=O)C/C=C\[C@@H](C)[C@H](OC)COC(=O)[C@H](COCc2ccccc2)NC(=O)C/C=C\[C@H]1C,9.9%[17.5 µM],x,5.9%[12.8 µM],x,0.2%[17.4 µM],x
CCc1cccc(C)c1Nc1c(-c2ccc(N(C)C)cc2)nc2cnccn12,x,10µM*,x,x,x,x
CC1CCC2C(=O)OC(Cc3ccccc3)CN2C1c1ccc(Br)cc1 (configuration not stated),7.5%[17.5 µM],x,27.4%[12.8 µM],x,-3.5%[17.4 µM],x
COc1oc(=O)c2cc(N)ccc2c1Cl,-9.1%,x,-2.4%,x,4.0%,x
Cc1[nH]n(-c2cccc3ccccc23)c(=O)c1/C=N/c1sc2c(c1C#N)CCC2,9.0%,20µM*,-2.8%,-15.0%,3.5%,-6.6
COC(=O)[C@@H]1C[C@@]2(O)[C@H](O)[C@H](O)[C@H](O)C[C@H]2N1Cc1ccc(N2CCN(C)CC2)cc1,-3.4%,x,-17.3%,x,-2.2%,1.9
c1ccc2c(c1)Nc1ccncc1S2,-11.6%,17.6µM*,-0.9%,x,2.2%,0.1
COc1ccc(C(=O)c2cn[nH]c2-c2ccc(C)cc2O)cc1,x,-3.4%,-13.1%,x,x,x
O=C(Nc1ccc(Cl)cc1)NC1CCCCC1,0.8%,1.0%,4.9%,0.5%,-1.9%,2.4
O=C1NCCCC2c3cc(O)c4ccccc4c3OC12N1CCCCC1 (configuration not stated),-7.0%,25.1µM*,12.3%,10.5%,-4.9%,-0.2
c1ccc(CNc2nc(-c3cccs3)nc3ccccc23)cc1,-4.6%,7.0%,0.501µM*,-3.0%,-3.2%,-6.4
Cc1ccc(OCC(=O)Nc2ccc3nc(SCC(=O)N4CCOCC4)sc3c2)cc1,x,8.5%[76.3 µM],x,x,x,x
COc1ccc(C2SCC(=O)N2CCc2ccc(OC)c(OC)c2)cc1 (configuration not stated),5.4%,5.62µM*,-12.6%,1.2%,6.8%,u

# Assay outcomes deposited in PubChem BioAssay by National Center for Advancing Translational Sciences (NCATS).
